# Source: PubChem
# The full list was thinned out, with hits kept by preference.
# NTMT1 inh: inhibitors of human N-terminal methyltransferase NTMT1 | NTMT1 MTase-Glo SAH luminescence, purified enzyme | Q9BV86 | Potency, µM (titrated, usually from 114 µM), inactives show top-dose activity change, negative = inhibition, usual class: inhibitors | AID 1645870 | 59,000 compounds, 2.5% hits;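 further: plate controls were DMSO vehicle for no effect and no enzyme for full effect; nearly all actives have a fitted effect of over 65% in size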
# GALC G270D up: enhancers of human galactocerebrosidase G270D mutant activity in cells; P54803; 145M-Twi-hGALC-G270D cells, HMU-beta-Gal fluorescence, 48 h; Potency, µM (doses to about 57.5 µM), usual class: activators; 45,000 compounds, 0.1% hits; AID 1159614; further: 0% is about no effect; nearly all actives have a fitted effect of over 65% in size
# Target sequence (P54803 whole entry G286D): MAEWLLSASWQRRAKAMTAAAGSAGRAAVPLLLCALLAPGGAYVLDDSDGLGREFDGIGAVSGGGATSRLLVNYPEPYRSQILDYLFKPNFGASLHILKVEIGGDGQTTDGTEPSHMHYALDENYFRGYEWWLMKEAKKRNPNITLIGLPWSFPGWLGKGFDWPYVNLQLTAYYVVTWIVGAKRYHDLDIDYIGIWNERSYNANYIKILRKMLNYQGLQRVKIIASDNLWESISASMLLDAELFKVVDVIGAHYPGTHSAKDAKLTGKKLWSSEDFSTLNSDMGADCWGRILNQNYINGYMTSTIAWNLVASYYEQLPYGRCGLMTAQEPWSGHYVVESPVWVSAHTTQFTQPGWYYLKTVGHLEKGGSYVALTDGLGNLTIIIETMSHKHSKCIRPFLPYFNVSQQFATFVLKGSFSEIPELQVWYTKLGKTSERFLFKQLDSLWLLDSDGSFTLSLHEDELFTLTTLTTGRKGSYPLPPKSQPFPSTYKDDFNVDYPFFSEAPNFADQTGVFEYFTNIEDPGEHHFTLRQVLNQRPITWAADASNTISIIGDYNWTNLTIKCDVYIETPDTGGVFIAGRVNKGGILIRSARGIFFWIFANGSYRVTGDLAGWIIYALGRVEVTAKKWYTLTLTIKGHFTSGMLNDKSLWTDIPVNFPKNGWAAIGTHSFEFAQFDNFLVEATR
#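 qHTS, 1536-well; 145M-Twi-hGALC-G270D cells (WT line also made) in DMEM/F12 + 10% FBS; compound incubation on live cells; HMU-β-gal 0.1 mM final, pH 5.2, NaTC; carbonate stop; fluorescence increase = enhanced residual activity.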
# FH mod: Identification of activators of human fumarate hydratase by quantitative high-throughput screening | FH coupled MDH/diaphorase resazurin fluorescence, 15 min | Potency, µM (highest dose often 79.9 µM), inactives show at the highest dose activity change, negative = inhibition, hits mostly inhibitors | 54,000 compounds, 0.22% hits | AID 1347055, 2019; further: on the % scale 0 is the no-effect control and ±100 the full control effect; the screen sought activators but most active calls are inhibition curves; nearly all actives have a fitted effect of over 45% in size
# p53null 32C kill: p53 null cell cytotoxicity, permissive temperature. H1299-neo p53 null cells, ATP luminescence, 24 h, 32C. Potency, µM (top dose mostly 46.1 µM), for the others: at the top dose activity change, negative = cytotoxicity, hits mostly cytotoxic. 55,000 compounds, 0.62% hits. AID 903;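 further: 0% = DMSO only and -100% = full killing by 100 µM tamoxifen; nearly all actives have a fitted effect of over 55% in size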
#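 H1299-neo, 600 cells/well; overnight 37C; cpd up to 46 uM, 24 h at 32C; ATPlite luminescence after 20 min RT; normalized to DMSO (0%) and tamoxifen 100 uM (100% kill); Hill-fit AC50.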
# p53null 39C kill: selectivity test: cytotoxicity in p53 null cells, nonpermissive temperature; H1299 p53-null (neo) cells, 39C, ATPlite viability, 24 h; Potency, µM (titrated, usually from 46.1 µM), for inactives: top-dose activity, negative = cell killing, usual class: cytotoxic; 55,000 compounds, 0.97% hits; AID 904;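 further: 0% = DMSO only and -100% = full killing by 100 µM tamoxifen; nearly all actives have a fitted effect of over 50% in size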
#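 ATP-luminescence viability readout (ATPlite, 20 min RT) after 24 hr compound treatment at 39C of H1299-neo or H1299-p53A138V cells; titration up to 46 uM; normalized to DMSO and 100 uM tamoxifen; Hill-fit AC50.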
# Starred values were filed as active, the others as inactive; i = inactive; ? = inconclusive; . = not tested or not shown; ! = repeats disagree; [ ] = remark or other dose. The call rests on the fitted dose curve; in most records, active means well fitted curve in the direction sought with a large enough effect; inconclusive means small, poorly fitted or top-dose-only effect, or another doubt; inactive means no such curve, though single readings can be large; an effect the other way counts as inactive or inconclusive. Potency means the concentration at half of the fitted maximal effect.
SMILES,NTMT1 inh,GALC G270D up,FH mod,p53null 32C kill,p53null 39C kill
Cc1ccc(S(=O)(=O)Nc2nc3n(n2)C(c2ccc(Cl)cc2)C=C(c2ccccc2)N3)cc1 (configuration not stated),35.5µM*,i,?,21.6%,6.7%
COC(=O)Nc1nc2ccc(C(=O)c3cccs3)cc2[nH]1,28.2µM*!,i,-14.9%[53.3 µM],.,.
Cn1cnc(S(=O)(=O)N2CCC(C(=O)N3CCN(c4cccc(C(F)(F)F)c4)CC3)CC2)c1,-4.9%,i,-20.7%,0.1%,14.3%
Cc1ccc(NS(=O)(=O)c2ccc3c(c2)CCC(=O)N3C)cc1Cl,-3.9%,.,.,.,.
CCc1ccc(NC(=O)c2ccc(Cn3nc(N4CCN(c5ccccc5)CC4)ccc3=O)o2)cc1,?,i,-21.0%,5.3%,-15.8%
COc1ccc(CCN2CCN(CCCc3ccccc3)CC2)cc1OC,89.1µM*!,.,3.0%,.,.
COC(=O)Cc1ccc(NC(=S)N2CCN(c3cccc(O)c3)CC2)cc1,.,.,.,-6.8%,.
NC(=O)C1=CN(C2OC(COP(=O)(O)OP(=O)(O)OC[C@H]3O[C@@H](n4cnc5c(N)ncnc54)[C@H](OP(=O)(O)O)C3O)C(O)C2O)C=CC1 (some centres not stated),.,.,-6.2%[53.3 µM],.,.
Cc1ccc(OCC(=O)NCC(c2ccc(Cl)cc2)N2CCCCC2)cc1 (configuration not stated),79.4µM*,i,-7.0%,-2.2%,-8.3%
FC(F)(F)c1cc(-c2ccc(CNc3nc(-c4ccccc4C(F)(F)F)nc4ccccc34)cc2)cc(C(F)(F)F)c1,11.2%,.,.,.,.
CCCn1c(=N)c(C(=O)NC2CCCC2)cc2c(=O)n3cccc(C)c3nc21,-15.9%,i,4.1%,2.3%,10.7%
CSc1nc(N)cc(Oc2ccc(-c3nc(Nc4cccc(C(F)(F)F)c4)n[nH]3)cc2)n1,-16.3%,.,?,.,.
CC(C)Cn1cc(NC(=O)N2CCN(c3cccc(C(F)(F)F)c3)CC2)c2ccccc2c1=O,4.7%,i,-1.2%,5.3%,-10.6%
CCN(CC)S(=O)(=O)c1ccc2c(c1)c(=O)c(C(=O)N(C)Cc1ccccc1)cn2C,5.8%,25.1µM*,-2.4%,-0.8%,20.7%
CCOc1ccc(C(=O)c2cn(CC(=O)Nc3cc(OC)cc(OC)c3)c3ccc(F)cc3c2=O)cc1,79.4µM*,i,-6.7%,14.6%,-7.9%
COC(=O)C[C@H]1C(C)(C)[C@H](OC(=O)C(C)C)[C@@]2(O)C(=O)[C@]1(C)C1CC[C@]3(C)C(CC(=O)O[C@H]3c3ccoc3)[C@]13O[C@@H]32 (some centres not stated),6.1%[12.6 µM],.,-0.2%[20.6 µM],.,.
O=C(Nc1cccc2cccnc12)c1ccc(N2C(=O)[C@@H]3C4C=CC(C4)[C@@H]3C2=O)cc1,0.8%[57.5 µM],.,-5.0%,.,.
COCn1c(-c2ccc(OC)cc2)nc2ccccc21,.,.,.,14.1µM*,11.2µM*
Cc1ccc(OCCn2c(CCNC(=O)c3cc(F)cc(F)c3)nc3ccccc32)cc1,2.5%,.,.,.,.
COc1ccc(CNC(=O)C2CCCN(c3nnc(C)c4c(C)n(-c5ccc(C)cc5)nc34)C2)cc1 (configuration not stated),79.4µM*,i,-28.1%,-0.7%,3.5%
COc1ccccc1CNC(=O)CSc1ncc2c(n1)-c1ccccc1N(Cc1ccc(C)cc1)S2(=O)=O,79.4µM*,i,0.2%,2.8%,-10.2%
Cc1ccc(NC(=O)Nc2cn(C)c(=O)c3ccccc23)c(Cl)c1,11.7%,i,28.2µM*[activator],-5.6%,-2.1%
COC(=O)Nc1nc2ccc(S(=O)c3ccccc3)cc2[nH]1 (configuration not stated),4.8%[57.5 µM],i,-6.6%[53.3 µM],.,.
CCOc1ccc(CCNC(=O)c2cc3sccc3[nH]2)cc1OCC,-8.6%,.,.,.,.
C[C@H](Oc1cc(-c2cnn(C3CCNCC3)c2)cnc1N)c1c(Cl)ccc(F)c1Cl,?,.,-3.1%,.,.
SMILES,NTMT1 inh,GALC G270D up,FH mod,p53null 32C kill,p53null 39C kill
Nc1ccc(O)c([N+](=O)[O-])c1,35.5µM*,i,?,.,.
O=C(Nc1ccc(Cl)cc1)c1ccccc1NCc1ccncc1,1.3%[57.5 µM],.,-20.1%,.,.
C=CC(=O)Nc1cccc(C)c1Nc1ncc2cc(-c3c(Cl)c(OC)cc(OC)c3Cl)ccc2n1,13.9%,.,-23.5%,.,.
CCOC(=O)c1nnc(N[S+](=O)([O-])c2ccc(NC(=O)Cc3ccc(Cl)c(Cl)c3)cc2)s1,79.4µM*,.,.,.,.
N[C@@H](Cc1cc(I)c(O)c(I)c1)C(=O)O,14.1µM*,i,-20.4%[53.3 µM],.,.
NCCOCCOCCNC(=O)Cc1ccc(Nc2nc(NCc3ccc(F)cc3)nc(NCC3CCCCC3)n2)cc1,?,.,-2.5%,.,.
O=C(NC1CCCC1)c1ccc(CSc2nc3cccnc3n2Cc2ccc(F)cc2)cc1,7.4%,i,7.0%,-8.4%,4.8%
O=C(Nc1nc2c(F)cccc2s1)c1ccc2c(c1)OCCO2,-19.9%,i,-18.0%,3.98µM*,?
CO[C@H]1C=CC=C(C)C(=O)NC2=CC(=O)C(NCCN(C)C)=C(C[C@@H](C)C[C@H](OC)[C@@H](O)[C@@H](C)C=C(C)[C@@H]1OC(N)=O)C2=O,27.1µM*,.,-17.6%[53.3 µM],.,.
C[C@@H]1CC(=O)Nc2cccc(-c3ccc4c(c3)c(-c3cnn(C)c3)nn4C)c2N1,6.1%,.,.,.,.
NCCc1ccc(O)c(O)c1,31.6µM*!,?,?,.,.
CCC(C)NC(=O)c1ccc2c(c1)nc1n2CCCCC1 (configuration not stated),-3.4%,i,-9.1%,?,5.01µM*
CCc1ccc(CNC(=O)C2CCCN(c3nnc(C)c4c(C)n(-c5ccc(OC)cc5)nc34)C2)cc1 (configuration not stated),?,i,-24.0%,25.1µM*,?
CS(=O)(=O)N1CCC(NC(=O)c2[nH]ncc2NC(=O)c2c(Cl)cccc2Cl)CC1,8.4%[57.5 µM],.,0.8%,.,.
CCCCNC(=O)CN1CCN(c2ncc(NC(=O)c3ccc(Cl)cc3)cc2C(=O)O)CC1,39.8µM*,i,-30.1%,-6.7%,7.0%
COC(=O)c1ccccc1C(=O)Nc1nc(-c2ccccc2)cs1,0.4%[57.5 µM],.,.,.,.
Brc1c(Br)c(Br)c2[nH]cnc2c1Br,.,.,-15.4%[53.3 µM],.,.
C=CC(C)(C)c1[nH]c2ccccc2c1C1=C(O)C(=O)C(c2c[nH]c3c(CC=C(C)C)cccc23)=C(O)C1=O,39.8µM*,.,-5.9%,.,.
CCCCN(C)CC(O)Cn1cc(/C=C/C(=O)c2ccc(OCC)cc2)c2ccccc21 (configuration not stated),-23.1%,i,-20.6%,?,5.01µM*
CC1(COc2ccc3c(c2)ncn3-c2ccc3cccc(N4CCC(N)CC4)c3n2)COC1,22.4µM*!,.,2.1%,.,.
CN1C/C=C/CCOc2cccc(c2)-c2ccnc(n2)Nc2cccc(c2)C1,39.8µM*,.,9.9%,.,.
CC(=O)OC[C@]12[C@H](OC(C)=O)[C@H](OC(=O)c3ccccc3)[C@@H]3[C@@H](OC(C)=O)[C@]1(OC3(C)C)[C@H](C)C[C@H](OC(=O)c1ccccc1)[C@@H]2OC(=O)c1ccccc1,8.4%[12.6 µM],.,-5.7%[20.6 µM],.,.
